Screens: PubChem, National Center for Advancing Translational Sciences (NCATS)
PINK1 modulator – modulators of PINK1 expression; 0.2% of 410,000 active; PINK1 immunofluorescence, high-content cytometry, 24 h; Potency, µM (top dose mostly 76.6 µM), hits mostly activators; active = well fitted activation curve with a large enough effect; inconclusive = small, poorly fitted or top-dose-only effect; cell line not stated here; also: nearly all actives have a fitted effect of over 65% in size
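Readout is PINK1 immunofluorescence, quantified alongside mitochondrial, cell and nuclear markers by laser-scanning microplate cytometry. Cells from a stable line were exposed to compound titrations (5 concentrations) for 24 hours, with CCCP controls.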
MCF10A rerep – inducers of DNA re-replication in MCF 10A breast cells; MCF 10A DNA re-replication, Hoechst nuclear intensity, 48 h; Potency, µM (doses to about 46.1 µM), most hits filed as activators; 2.9% of 350,000 active; also: nearly all actives have a fitted effect of over 50% in size
ALOX12 inh – ALOX12 (human) lipoxygenase inhibition; AID 1671190; P18054; 1.1% of 580,000 active; Potency, µM (top dose mostly 108 µM), actives largely listed as inhibitors; purified 12hLO, xylenol orange hydroperoxide absorbance
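Purified human 12hLO at 150 nM in 25 mM Hepes, 0.01% Triton X-100, pH 7.0, preincubated 15 min at room temperature with compound. Reaction started with 40 uM arachidonic acid, 30 min at room temperature. Hydroperoxide measured by Fe-xylenol orange, 573/405 nm absorbance ratio.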
SW480 rereplic – induces DNA re-replication in SW480 colon adenocarcinoma cells; SW480 DNA re-replication, Hoechst DNA content imaging, 48 h; Potency, µM (top dose mostly 46.1 µM), usual class: activators; 1.8% of 340,000 active; also: nearly all actives have a fitted effect of over 55% in size
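Cells (250 per well) received 23 nL compound or DMSO by pin tool and were kept 48 hr at 37 C, 5% CO2. Nuclei were then stained with Hoechst for 40 min and scanned for DNA content.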
KB-V1 cytotox – kills drug-selected multidrug resistant KB-V1 cells; KB-V1 MDR cells viability, CellTiter-Glo, 72 h; Potency, µM (series often up to 46.1 µM), hits mostly cytotoxic; 3.4% of 400,000 active; AID 1347076; also: nearly all actives have a fitted effect of over 60% in size
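Readout: CellTiter-Glo luminescence, 10 min after addition. Cells: KB-V1 MDR subline, 72 h at 37 degrees C with compound. Analysis: corrected, normalized data fitted to concentration-effect curves.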
KB-3-1 cytotox – KB-3-1 parental cell cytotoxicity | KB-3-1 viability, CellTiter-Glo ATP luminescence, 72 h | Potency, µM (doses to about 46.1 µM), hits mostly cytotoxic | 1.4% of 400,000 active; also: nearly all actives have a fitted effect of over 60% in size
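Parental KB-3-1 adenocarcinoma cells in phenol-red-free DMEM with 10% FBS were pin-treated with compounds at several concentrations, incubated 72 h at 37 °C, and viability read by CellTiter-Glo luminescence; concentration-effect curves were fitted after normalization.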
Each line names hits and unclear results; the compound was inactive in the other large screens. A selection: hits, their analogues and other compounds. The true share with any hit is near 5.8%. Unless noted, calls follow the shape of the dose curve; as a rule, active = well fitted curve in the direction sought with a large enough effect; inconclusive = small, poorly fitted or top-dose-only effect, or another doubt; inactive = no such curve, though single readings can be large; an effect the other way counts as inactive or inconclusive.

O=C(NCC1CC1)c1cc(C2CC2)nc2onc(C3CCCN3)c12 (stereo unspecified)	none (no result: PINK1 modulator, MCF10A rerep, SW480 rereplic, KB-V1 cytotox, KB-3-1 cytotox)
Cc1ccc(NC(=O)Cc2coc3ccc(C(C)C)cc23)cc1Cl	KB-V1 cytotox 16µM, KB-3-1 cytotox inconclusive (no result: MCF10A rerep, SW480 rereplic)
S=C(NCCc1ccccc1)Nc1ccc(Nc2ccccc2)cc1	PINK1 modulator inconclusive, ALOX12 inh inconclusive
COc1cc(NC(=O)CC2SCCNC2=O)cc(OC)c1OC (stereo unspecified)	none (no result: PINK1 modulator, MCF10A rerep, SW480 rereplic, KB-V1 cytotox, KB-3-1 cytotox)
O=C(OCC(=O)N1CCN(C(=O)c2ccco2)CC1)c1cc(-c2cccc(Br)c2)nc2ccccc12	MCF10A rerep inconclusive, ALOX12 inh inconclusive, KB-V1 cytotox 16µM
CC1(C)CC(=O)C=C(C#CC2(O)CCCCC2)C1	KB-V1 cytotox 16.4µM, KB-3-1 cytotox 23.1µM (no result: MCF10A rerep, SW480 rereplic)
Cc1cccc(OCCN2CSC(=S)N(C)C2)c1	MCF10A rerep 5.8µM, SW480 rereplic inconclusive, KB-V1 cytotox 10µM, KB-3-1 cytotox 8.2µM
CC1=NNC(=O)/C1=C\c1cn(-c2ccccc2)nc1-c1ccc(F)cc1	MCF10A rerep 4.6µM, SW480 rereplic inconclusive, KB-V1 cytotox inconclusive (no result: ALOX12 inh)
Cc1ccc(NC(=O)c2nccnc2N)cc1I	none (no result: PINK1 modulator, MCF10A rerep, SW480 rereplic, KB-V1 cytotox, KB-3-1 cytotox)
Cc1ccc2c(Cl)c(C(=O)NCc3cccnc3)sc2c1	KB-V1 cytotox 15µM
CCC(NC(=O)Nc1nnc(C(F)(F)F)s1)(C(F)(F)F)C(F)(F)F	PINK1 modulator inconclusive, MCF10A rerep inconclusive, SW480 rereplic inconclusive, KB-V1 cytotox 4.1µM, KB-3-1 cytotox 10µM
O=S(=O)(Nn1cnnc1)c1ccc(F)cc1	MCF10A rerep 2.3µM
COCC(=O)NNC(=S)NCc1ccc(C)cc1	none (no result: PINK1 modulator, MCF10A rerep, SW480 rereplic, KB-V1 cytotox, KB-3-1 cytotox)
Fc1cccc2sc(Nc3nc4cc5c(cc4s3)OCCO5)nc12	MCF10A rerep 5.2µM, KB-3-1 cytotox inconclusive
Cc1cc2cc(C(c3nnnn3C(C)(C)C)N(Cc3ccco3)CC3CCCO3)c(=O)[nH]c2cc1C (stereo unspecified)	KB-V1 cytotox inconclusive, KB-3-1 cytotox inconclusive (no result: PINK1 modulator)
c1ccc2c(c1)OCC(CNCC1COc3ccccc3O1)O2 (stereo unspecified)	KB-V1 cytotox inconclusive
O=C(O)CCCC(=O)OCCCc1ccccc1	none (no result: PINK1 modulator, MCF10A rerep, SW480 rereplic, KB-V1 cytotox, KB-3-1 cytotox)
COc1ccc(-c2ccc3c(c2)C(=O)N2CC[C@H](NS(=O)(=O)c4cccs4)[C@H]2C(=O)N3)cc1	none (no result: PINK1 modulator, MCF10A rerep, SW480 rereplic, KB-V1 cytotox, KB-3-1 cytotox)
CC(=O)Nc1ccc(C(=O)N2CCC3(CC2)N=C(c2cccc(Br)c2)NO3)cc1	none (no result: PINK1 modulator, MCF10A rerep, SW480 rereplic, KB-V1 cytotox, KB-3-1 cytotox)
Cc1ccc(NC(=O)CSCC(=O)N(C)Cc2ccc(Cl)c(Cl)c2)cc1	KB-V1 cytotox 18.4µM
Cc1cc(NC(=O)Cc2ccc(Br)cc2)no1	MCF10A rerep inconclusive, SW480 rereplic inconclusive
CCNc1ccc(S(=O)(=O)N(C)C)cc1NCC(=O)Nc1ccc(Br)cc1F	KB-V1 cytotox 16µM
Cc1ccc(CNc2ncnc3cc(Cl)ccc23)o1	ALOX12 inh inconclusive, KB-V1 cytotox 21µM, KB-3-1 cytotox inconclusive
CC(OC(=O)c1ccc(-n2cnnn2)cc1)C(=O)N1CCCc2ccccc21 (stereo unspecified)	none (no result: PINK1 modulator, MCF10A rerep, SW480 rereplic, KB-V1 cytotox, KB-3-1 cytotox)
CCOc1ccccc1CNC(=O)C1CCN(c2nnc(C)c3c(C)n(-c4ccc(C)cc4)nc23)CC1	MCF10A rerep 23.1µM, SW480 rereplic inconclusive, KB-3-1 cytotox inconclusive
C=CCNC(=O)Cc1c(OC)ccc2cc(Br)ccc12	KB-V1 cytotox 21µM, KB-3-1 cytotox inconclusive
Cc1cc(C)cc(OCC(=O)Nc2cccc(S(=O)(=O)NC3=NCCC3)c2)c1	MCF10A rerep inconclusive, ALOX12 inh inconclusive, SW480 rereplic 21µM, KB-3-1 cytotox inconclusive
COc1ccc(C(=O)/C=C/C(=O)N(CC(=O)NC2CCCCC2)Cc2ccccc2OC)c(O)c1	MCF10A rerep inconclusive, SW480 rereplic 3.26µM, KB-V1 cytotox 14.6µM, KB-3-1 cytotox inconclusive
Cc1ccc(NC(=O)CCN2C(=O)NC3(CCCC3)C2=O)cc1	ALOX12 inh inconclusive
